Bioassay records deposited in PubChem BioAssay by National Center for Advancing Translational Sciences (NCATS).
The list is not random: actives were taken first. Their share in the collection is about 2.4%.
D2 PAM-1 – Beta-Arrestin HTS for Positive Allosteric Modulators of the Human D2 Dopamine Receptor: Potentiators. D(2) dopamine receptor (Homo sapiens), P14416. DiscoveRx D2 beta-arrestin cells, luminescence, 90 min; 100% = 57 uM dopamine signal. AID 624464, 2012. potentiation, % (test concentration not listed). 0.23% of 360,000 active; in the data active means potentiation above about 50%
Target sequence (P14416 whole entry, looked up): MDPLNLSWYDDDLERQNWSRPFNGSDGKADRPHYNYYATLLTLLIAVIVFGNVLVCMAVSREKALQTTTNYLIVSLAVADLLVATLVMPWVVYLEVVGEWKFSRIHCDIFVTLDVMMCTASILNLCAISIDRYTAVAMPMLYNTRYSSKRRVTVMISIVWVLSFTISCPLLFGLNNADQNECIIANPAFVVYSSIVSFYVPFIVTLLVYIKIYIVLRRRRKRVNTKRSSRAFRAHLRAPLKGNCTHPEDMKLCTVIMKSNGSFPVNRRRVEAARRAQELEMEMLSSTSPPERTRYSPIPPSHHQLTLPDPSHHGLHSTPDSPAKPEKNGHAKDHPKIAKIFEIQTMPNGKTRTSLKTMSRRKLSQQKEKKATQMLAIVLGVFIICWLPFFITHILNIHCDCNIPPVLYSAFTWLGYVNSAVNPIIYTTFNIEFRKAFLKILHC
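PathHunter D2 cells, attached overnight at 37 deg C, received compound in DMSO plus dopamine at EC20 (50 nM final) for 90 min at 37 deg C. Beta-arrestin recruitment was read as luminescence after 1 h with detection reagent at ambient temperature.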
D2 ag-1 – Beta-Arrestin HTS for Positive Allosteric Modulators of the Human D2 Dopamine Receptor: Agonists; D(2) dopamine receptor (Homo sapiens), P14416; DiscoveRx PathHunter D2 beta-arrestin, luminescence, 90 min; 100% = 57 uM dopamine signal; activation, % (no concentration beside the values); 0.084% of 360,000 active; in the data active means activation above about 40%
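Agonist mode: compounds alone added to overnight-plated D2 PathHunter cells for 90 min at 37 C, with 57 uM final dopamine (EC100) defining full response. Beta-arrestin recruitment detected by chemiluminescent reagent, read after 1 h at ambient temperature.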
D2 PAM-2 – HTS Assay for Positive Allosteric Modulators of the Human D2 Dopamine Receptor: Primary Screen for Potentiators; potentiation, % at 10 µM; D(2) dopamine receptor (Homo sapiens), P14416; AID 485347, 2010; 0.34% of 340,000 active; HEK293 T-REx D2, calcium flux, EC20 dopamine potentiation;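 active means potentiation over 3 SD above the plate norm, cut at about 30% in these data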; further: 0% is about no effect
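Tetracycline-induced HEK293 T-REx cells force-coupled to calcium signalling expressed D2; compounds were pin-added after a 10 s baseline, read kinetically 180 s, then an EC20 dopamine challenge followed with a further 180 s calcium read.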
D2 antag – HTS Assay for Allosteric Antagonists of the Human D2 Dopamine Receptor: Primary Screen for Antagonists; HEK293 TREx D2 cells, calcium flux, dopamine EC80; D(2) dopamine receptor (Homo sapiens), P14416; 2% of 340,000 active; inhibition, % at 10 µM; in the data active means inhibition above about 30%; inactive means below that, where a call was filed; further: 0% is about no effect
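Cells plated overnight at 30 C with tetracycline; no-wash calcium dye, 30–90 min RT; 10 s baseline; compound pinned; 180 s read; EC80 dopamine added; another 180 s read.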
D2 ag-2 – HTS Assay for Allosteric Agonists of the Human D2 Dopamine Receptor: Primary Screen for Agonists; D(2) dopamine receptor (Homo sapiens), P14416; HEK293 T-REx D2 cells, calcium flux agonist mode; activation, % at 2 µM; 0.53% of 340,000 active;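 active means activation over 3 SD above normal in the single-dose calcium agonist read, cut at about 30% in these data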; further: 0% is about no effect
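HEK293 Trex D2 cells, tetracycline-induced, o/n 30 C 5% CO2; no-wash Ca dye, RT 30–90 min; 10-cycle baseline, 23 nl cpd added, kinetic Ca read 180 s; agonist hits = positive Ca response.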
Starred values were filed as active, the others as inactive; ? = inconclusive; · = no result shown.

SMILES	D2 PAM-1	D2 ag-1	D2 PAM-2	D2 antag	D2 ag-2
Cc1ccccc1C(=O)N1N=C(c2ccc(NS(C)(=O)=O)cc2)CC1c1cccs1 (centres undefined)	0.4	-1.9	2.6	17.6	-0.3
Cn1c(CN2CCCC2)c(C#N)c2ccccc21	-18.8	-3.8	-27.5	82.8*	-1.5
CCN1CCc2c(sc(N)c2C#N)C1	?	43.4*	·	4.2	0.1
CCOC(=O)C1(C)C=C(Nc2ccc(O)cc2)C(=O)N1c1ccc(O)cc1 (centres undefined)	104.2*	?	-1.3	-3.5	-0.8
COc1ccc(C2=NO[C@@H]3C(=O)N(c4c(C)cccc4C)C(=O)[C@H]23)cc1OC	5.7	-2.4	6.3	4.2	-0.1
O=c1[nH]cnc2nc(-c3ccccc3)c(-c3ccccc3)nc12	-12.1	-2.4	45.3*	-10.1	0.3
O=C(NCc1ccc(F)cc1)C1CCN(S(=O)(=O)c2cccc3nonc23)CC1	-2.0	-1.6	31.9*	-7.5	-0.1
Cn1cc(S(=O)(=O)N2CCc3ccccc32)cc1C(=O)Nc1ccc(Cl)cc1	-1.3	-2.7	-7.3	-31.0	1.0
O=C(NCc1ccc2c(c1)OCO2)c1ccc2c(c1)N(Cc1ccccc1)C(=O)c1ccccc1S2=O (centres undefined)	·	·	8.0	·	0.4
CC1=CCC(C(=O)O)C(C(=O)NC2CCCCC2)C1 (centres undefined)	-3.9	0.7	20.4	44.6*	1.9
O=C(CSCc1ccccc1Br)N/N=C/c1ccc2c(c1)OCO2	6.5	-0.9	18.2	4.7	0.1
Cc1cccc(NCc2ccc(N(C)C)cc2)n1	-6.2	0.8	32.7*	-16.4	-0.5
Cc1cccc(NC(=S)NC2CC3CCC(C2)N3Cc2ccco2)c1C (centres undefined)	-22.3	-1.0	-19.4	36.1*	0.6
CCn1c(COc2ccccc2C)nnc1SCC(=O)NCc1ccccc1	-21.9	-3.2	1.4	-5.2	-0.1
O=c1c2ccccc2nc(-c2ccoc2)n1CCc1ccccc1	-0.1	-3.0	62.4*	1.5	-0.2
O=C(COc1cccc(C(F)(F)F)c1)NCC(c1ccco1)N1CCCCC1 (centres undefined)	-6.7	-2.1	-15.1	11.2	-0.1
O=C(Nc1ccnn1C1CCN(Cc2ccccc2OCCO)CC1)c1cccc(F)c1	-32.7	-0.2	-13.0	40.5*	0.7
O=S(=O)(c1ccccc1)N1N=C(c2cccs2)CC1c1ccc(Br)cc1 (centres undefined)	-14.0	-1.3	34.6*	13.1	0.1
CC1(C)CC(=O)c2sc(NC(=O)C(C)(C)C)nc2C1	-0.4	-1.0	21.0	-9.2	-0.1
O=C(O)C1=C[C@@H](c2ccc3c(c2)OCO3)C[C@@H](OCc2ccc(CO)cc2)O1	-36.2	1.2	11.6	-8.1	0.0
CCOC(=O)c1cn(-c2ccc(F)c(F)c2)c2c(F)c(F)c(F)c(F)c2c1=O	·	·	-7.9	-1.9	-0.6
O=C(NCc1cccnc1)c1ccc(-c2cc(Cl)ccc2Cl)o1	-6.1	-5.7	-20.1	49.9*	-0.8
CSCCC(NC(=O)OC(C)(C)C)C(=O)Oc1ccc2c(=O)c(-c3ccc4c(c3)OCCO4)coc2c1 (centres undefined)	-5.0	-5.3	10.3	32.8*	0.3
Cc1ccc(CN=c2c([N+](=O)[O-])nn(-c3cccc(Cl)c3)n2O)cc1	?	?	-0.2	2.8	-5.1
Brc1cccc(OCCN2CCCCC2)c1	-18.7	-3.4	-20.8	47.5*	0.0
CC(=O)Nc1cccc(Oc2ncnc3scc(-c4ccc(C)cc4)c23)c1	7.3	5.4	-6.3	33.9*	0.8
COc1ccc(C(=O)COC(=O)c2n[nH]c3ccccc23)c(OC)c1	5.7	7.2	1.3	10.3	0.1
COc1ccc(C(=O)NNC(=O)CSc2nnc(C(C)C)n2C)cc1	-3.2	-3.2	-0.5	-5.7	0.4
